# In the supplement of paper PMC11006884:
# Targets with a hit are over-represented here; the source holds about 6,500 in all. About 2% of all pairs of compound and target were hits.
# Compound: COC(=O)C#Cc1ccccc1 [methyl 3-phenylpropiolate]
# Experiment: log2 ratio of iodoacetamide-alkyne labeling of the cysteine site, DMSO over compound (competition); higher = stronger covalent engagement of the cysteine by the compound, active = 1 or more
# Conditions: 500 µM; treatment time 1 h; system: HEK293T cell lysate
# Procedure, shortened: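 Electrophile (500 µM) or vehicle was added to HEK293T lysate (2 mg/mL) for 1 h at ambient temperature before iodoacetamide alkyne labelling (1 h) and click coupling to sCIP-TMT reagents. After pooling, overnight trypsin digestion at 37 °C, streptavidin enrichment and acid elution, peptides were measured by Orbitrap Eclipse LC-MS/MS with FAIMS and quantified in FragPipe. Each cysteine's log2 competition ratio compares mean control-channel with mean compound-channel reporter intensity, control over compound. Data came from duplicate channels across three replicates, excluding cysteines quantified in only one replicate.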
# Chain of UniProt Q9BYI3 (Q9BYI3 whole entry): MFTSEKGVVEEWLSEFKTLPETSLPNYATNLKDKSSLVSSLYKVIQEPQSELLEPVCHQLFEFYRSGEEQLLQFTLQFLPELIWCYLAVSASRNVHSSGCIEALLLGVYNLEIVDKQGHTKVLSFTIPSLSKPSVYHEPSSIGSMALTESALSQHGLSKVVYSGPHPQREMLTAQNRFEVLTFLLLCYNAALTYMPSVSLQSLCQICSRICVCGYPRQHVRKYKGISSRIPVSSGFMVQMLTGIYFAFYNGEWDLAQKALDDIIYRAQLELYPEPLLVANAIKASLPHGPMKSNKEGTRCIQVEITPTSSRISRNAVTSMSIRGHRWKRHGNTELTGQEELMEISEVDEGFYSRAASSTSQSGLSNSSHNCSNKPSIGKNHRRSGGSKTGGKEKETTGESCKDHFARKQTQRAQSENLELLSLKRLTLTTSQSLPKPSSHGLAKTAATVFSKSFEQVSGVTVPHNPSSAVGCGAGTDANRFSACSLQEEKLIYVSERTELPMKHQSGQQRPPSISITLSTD
# Chain of UniProt Q9UBB6 (Q9UBB6 whole entry, looked up): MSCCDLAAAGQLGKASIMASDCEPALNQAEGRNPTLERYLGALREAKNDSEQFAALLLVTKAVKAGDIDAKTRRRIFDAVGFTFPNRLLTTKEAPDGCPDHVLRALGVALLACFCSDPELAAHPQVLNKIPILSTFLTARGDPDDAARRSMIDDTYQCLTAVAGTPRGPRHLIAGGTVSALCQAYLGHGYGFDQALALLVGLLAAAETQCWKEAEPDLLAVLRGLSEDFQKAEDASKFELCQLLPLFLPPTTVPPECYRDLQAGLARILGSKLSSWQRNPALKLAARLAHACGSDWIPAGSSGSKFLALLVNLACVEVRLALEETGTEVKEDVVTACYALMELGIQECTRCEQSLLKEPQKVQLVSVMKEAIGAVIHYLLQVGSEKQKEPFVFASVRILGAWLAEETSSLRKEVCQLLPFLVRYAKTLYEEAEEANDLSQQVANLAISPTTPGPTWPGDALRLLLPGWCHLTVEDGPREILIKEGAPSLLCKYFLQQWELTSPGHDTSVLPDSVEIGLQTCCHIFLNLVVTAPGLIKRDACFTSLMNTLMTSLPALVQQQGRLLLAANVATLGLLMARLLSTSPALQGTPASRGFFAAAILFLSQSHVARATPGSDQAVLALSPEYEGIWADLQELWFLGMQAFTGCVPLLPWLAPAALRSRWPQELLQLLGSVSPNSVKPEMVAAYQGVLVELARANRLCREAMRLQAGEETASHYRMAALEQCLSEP
# Chain of UniProt Q9NTJ3 (Q9NTJ3 whole entry, looked up): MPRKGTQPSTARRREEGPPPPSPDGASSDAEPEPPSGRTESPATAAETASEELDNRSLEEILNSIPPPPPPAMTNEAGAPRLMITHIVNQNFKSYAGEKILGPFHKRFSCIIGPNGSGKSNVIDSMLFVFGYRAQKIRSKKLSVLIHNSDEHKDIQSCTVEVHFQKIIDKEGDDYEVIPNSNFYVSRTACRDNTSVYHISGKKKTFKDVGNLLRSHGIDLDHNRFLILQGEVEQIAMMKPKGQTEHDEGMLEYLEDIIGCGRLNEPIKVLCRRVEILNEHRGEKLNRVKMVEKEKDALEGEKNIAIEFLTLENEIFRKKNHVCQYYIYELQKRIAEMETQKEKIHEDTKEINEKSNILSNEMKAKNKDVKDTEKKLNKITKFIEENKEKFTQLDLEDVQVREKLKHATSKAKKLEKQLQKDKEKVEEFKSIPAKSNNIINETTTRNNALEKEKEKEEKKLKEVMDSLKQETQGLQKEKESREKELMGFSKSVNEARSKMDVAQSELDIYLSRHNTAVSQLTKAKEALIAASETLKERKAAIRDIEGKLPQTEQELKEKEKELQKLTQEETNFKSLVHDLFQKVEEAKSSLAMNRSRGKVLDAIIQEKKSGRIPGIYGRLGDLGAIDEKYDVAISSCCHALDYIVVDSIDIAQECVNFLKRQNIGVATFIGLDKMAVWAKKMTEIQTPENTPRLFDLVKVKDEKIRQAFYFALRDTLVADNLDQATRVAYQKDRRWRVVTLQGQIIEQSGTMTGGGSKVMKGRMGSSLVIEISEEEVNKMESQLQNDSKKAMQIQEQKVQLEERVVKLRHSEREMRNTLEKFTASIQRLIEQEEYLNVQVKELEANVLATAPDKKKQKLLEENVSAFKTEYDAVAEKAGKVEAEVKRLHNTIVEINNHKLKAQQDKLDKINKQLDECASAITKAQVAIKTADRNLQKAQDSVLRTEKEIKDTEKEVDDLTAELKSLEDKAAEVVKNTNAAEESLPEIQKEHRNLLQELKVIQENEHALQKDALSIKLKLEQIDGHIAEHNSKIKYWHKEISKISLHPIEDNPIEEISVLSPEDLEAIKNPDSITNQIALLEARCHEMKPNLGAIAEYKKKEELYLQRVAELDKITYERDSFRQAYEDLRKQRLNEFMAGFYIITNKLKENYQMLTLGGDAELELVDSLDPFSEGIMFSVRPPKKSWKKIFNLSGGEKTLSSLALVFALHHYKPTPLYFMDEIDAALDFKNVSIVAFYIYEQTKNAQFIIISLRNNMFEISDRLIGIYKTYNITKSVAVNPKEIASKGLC
# Chain of UniProt Q9C0B0 (Q9C0B0 whole entry): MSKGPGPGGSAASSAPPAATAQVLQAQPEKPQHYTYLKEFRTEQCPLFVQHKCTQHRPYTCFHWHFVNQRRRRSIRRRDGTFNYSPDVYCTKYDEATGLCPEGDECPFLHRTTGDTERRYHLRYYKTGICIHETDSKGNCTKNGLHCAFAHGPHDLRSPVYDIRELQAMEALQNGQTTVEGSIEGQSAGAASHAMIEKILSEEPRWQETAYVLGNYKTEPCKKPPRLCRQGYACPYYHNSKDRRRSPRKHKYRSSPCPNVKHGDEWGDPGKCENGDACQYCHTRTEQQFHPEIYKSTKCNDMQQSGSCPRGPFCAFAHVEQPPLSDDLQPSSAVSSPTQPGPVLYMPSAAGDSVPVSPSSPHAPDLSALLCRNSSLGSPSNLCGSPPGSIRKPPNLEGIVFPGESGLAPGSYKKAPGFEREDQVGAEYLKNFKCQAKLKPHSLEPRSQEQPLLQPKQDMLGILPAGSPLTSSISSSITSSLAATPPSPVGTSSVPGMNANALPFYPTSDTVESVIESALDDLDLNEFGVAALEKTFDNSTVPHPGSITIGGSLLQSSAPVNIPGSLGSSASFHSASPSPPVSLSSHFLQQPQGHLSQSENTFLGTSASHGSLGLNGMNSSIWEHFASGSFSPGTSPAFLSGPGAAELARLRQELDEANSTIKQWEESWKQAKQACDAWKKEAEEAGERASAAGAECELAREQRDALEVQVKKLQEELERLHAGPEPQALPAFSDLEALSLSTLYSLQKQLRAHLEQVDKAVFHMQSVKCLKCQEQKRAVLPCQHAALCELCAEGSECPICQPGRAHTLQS
# Chain of UniProt Q9NYH9 (Q9NYH9 whole entry, looked up): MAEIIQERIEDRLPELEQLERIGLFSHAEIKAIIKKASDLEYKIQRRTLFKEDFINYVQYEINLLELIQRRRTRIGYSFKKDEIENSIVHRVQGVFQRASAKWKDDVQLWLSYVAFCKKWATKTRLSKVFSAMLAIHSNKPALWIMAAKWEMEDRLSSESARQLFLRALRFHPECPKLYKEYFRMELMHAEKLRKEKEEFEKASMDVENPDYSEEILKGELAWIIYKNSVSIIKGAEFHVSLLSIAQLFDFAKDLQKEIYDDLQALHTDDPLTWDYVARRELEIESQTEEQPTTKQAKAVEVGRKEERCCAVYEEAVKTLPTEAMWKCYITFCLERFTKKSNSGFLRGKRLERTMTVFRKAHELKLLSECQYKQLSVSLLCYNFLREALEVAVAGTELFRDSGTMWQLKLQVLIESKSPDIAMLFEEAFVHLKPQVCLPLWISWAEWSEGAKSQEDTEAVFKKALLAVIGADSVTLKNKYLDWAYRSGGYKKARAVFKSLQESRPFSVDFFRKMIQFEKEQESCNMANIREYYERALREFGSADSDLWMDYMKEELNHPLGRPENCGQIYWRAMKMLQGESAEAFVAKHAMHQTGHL
# Chain of UniProt Q9H4A4 (Q9H4A4 whole entry, looked up): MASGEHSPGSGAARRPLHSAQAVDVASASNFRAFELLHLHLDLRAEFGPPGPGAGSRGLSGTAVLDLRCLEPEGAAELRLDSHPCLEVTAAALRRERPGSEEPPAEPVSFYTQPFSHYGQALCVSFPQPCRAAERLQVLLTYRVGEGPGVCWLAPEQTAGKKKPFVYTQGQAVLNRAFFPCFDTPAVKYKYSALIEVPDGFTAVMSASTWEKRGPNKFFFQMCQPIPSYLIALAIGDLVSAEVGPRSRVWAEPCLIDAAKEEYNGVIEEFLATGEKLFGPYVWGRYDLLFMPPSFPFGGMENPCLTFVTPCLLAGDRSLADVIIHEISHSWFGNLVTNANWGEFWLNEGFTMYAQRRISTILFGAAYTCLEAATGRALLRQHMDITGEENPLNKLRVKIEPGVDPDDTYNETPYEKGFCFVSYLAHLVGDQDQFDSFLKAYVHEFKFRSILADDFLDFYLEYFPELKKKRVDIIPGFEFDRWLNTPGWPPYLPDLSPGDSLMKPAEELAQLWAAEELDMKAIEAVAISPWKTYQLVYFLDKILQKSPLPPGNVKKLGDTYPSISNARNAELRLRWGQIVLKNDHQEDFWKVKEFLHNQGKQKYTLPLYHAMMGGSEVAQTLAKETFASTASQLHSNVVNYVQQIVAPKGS
# Chain of UniProt Q9NRX1 (Q9NRX1 whole entry): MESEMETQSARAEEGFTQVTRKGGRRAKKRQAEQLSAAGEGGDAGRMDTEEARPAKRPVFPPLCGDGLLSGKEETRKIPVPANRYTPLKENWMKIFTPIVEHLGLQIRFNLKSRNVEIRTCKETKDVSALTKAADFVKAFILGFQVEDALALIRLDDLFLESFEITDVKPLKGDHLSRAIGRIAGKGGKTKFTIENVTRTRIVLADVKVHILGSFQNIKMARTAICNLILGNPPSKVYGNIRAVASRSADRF
# Chain of UniProt Q9Y3C8 (Q9Y3C8 whole entry): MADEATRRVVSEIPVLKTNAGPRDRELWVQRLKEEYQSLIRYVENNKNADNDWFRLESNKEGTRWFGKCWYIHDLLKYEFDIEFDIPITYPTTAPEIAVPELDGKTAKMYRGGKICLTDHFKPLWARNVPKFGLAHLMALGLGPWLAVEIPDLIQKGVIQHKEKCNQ
row,Target,log2 ratio of iodoacetamide-alkyne labeling
1,EPS15L1 C470 (UniProt Q9UBC2),0.13 (inactive)
2,KCTD5 C6 (UniProt Q9NXV2),0.701 (inactive)
3,FAM120A C531 (UniProt Q9NZB2),1.68 (active)
4,SMC4 C190 (UniProt Q9NTJ3),0.109 (inactive)
5,ATG3 C182 (UniProt Q9NT62),0.632 (inactive)
6,NOL6 C1034 (UniProt Q9H6R4),1.81 (active)
7,PNO1 C64 (UniProt Q9NRX1),0.367 (inactive)
8,UFC1 C116 (UniProt Q9Y3C8),0.115 (inactive)
9,NCDN C4 (UniProt Q9UBB6),1.66 (active)
10,UTP6 C175 (UniProt Q9NYH9),1.62 (active)
11,UniProt Q9BXJ9_C465,0.109 (inactive)
12,FAM120A C892 (UniProt Q9NZB2),1.45 (active)
13,LRRC40 C227 (UniProt Q9H9A6),0.34 (inactive)
14,UniProt Q9P2P1_C1222,0.312 (inactive)
15,CHCHD3 C112 (UniProt Q9NX63),0.0891 (inactive)
16,UNK C383 (UniProt Q9C0B0),0.721 (inactive)
17,MRPS18C C90 (UniProt Q9Y3D5),0.167 (inactive)
18,FAM126A C300 (UniProt Q9BYI3),0.174 (inactive)
19,ITSN2 C810 (UniProt Q9NZM3),0.0149 (inactive)
20,RNPEP C181 (UniProt Q9H4A4),0.0149 (inactive)
21,GPHN C419 (UniProt Q9NQX3),0.38 (inactive)
22,CARS2 C526 (UniProt Q9HA77),0.206 (inactive)
